These results are taken from PubChem BioAssay (Tox21).

Structures are written as SMILES. Records with an inconclusive call do not appear. Calls of active or inactive are those of the source. Unless noted, calls come from the whole dose curve; as a rule, active = well fitted curve in the direction sought with a large enough effect in the repeat runs; inconclusive = weak or mixed curves; inactive = no such curve, though single readings can be large; an effect the other way counts as inactive or inconclusive.

A short description of test [1]: qHTS assay to identify small molecule antagonists of the thyroid receptor (TR) signaling pathway - cell viability counter screen (AID 743064). Note: nearly all actives have a fitted effect of over 50% in size. Note: potency is the fitted concentration of half-maximal effect. In short, it runs like this:
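In rat pituitary GH3.TRE-Luc reporter cells co-exposed to compound and 1 nM T3 for 23.5 h, cytotoxicity was assessed with CellTiter-Fluor in the same wells, read by fluorescence.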
For orientation: qHTS replaces the single test concentration by a dilution series.

Test [2] is described as follows: qHTS assay to identify small molecule antagonists of the thyroid receptor (TR) signaling pathway (AID 743065). Note: nearly all actives have a fitted effect of over 55% in size. Note: potency is the fitted concentration of half-maximal effect. In short, it runs like this:
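Antagonism measured as loss of luciferase signal in GH3 cells stably carrying a TRE-luciferase reporter, co-treated with compound and T3 (1 nM final) for 23.5 h at 37 C. Viability was read in the same well by CellTiter-Fluor.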

In test [3] the test system is thyroid hormone receptor (rat, GH3 cells). In words: qHTS assay to identify small molecule agonists of the thyroid receptor (TR) signaling pathway (AID 743066; calls by dose curve).
The target in test [4] is Estrogen receptor (Homo sapiens) (UniProt P03372). In words: qHTS assay to identify small molecule antagonists of the estrogen receptor alpha (ER-alpha) signaling pathway (AID 743069; active = well fitted curve in the direction sought with a large enough effect in the signal ratio in the repeat runs, not every such curve was filed as active; the % refers to the signal ratio). An outline of the steps: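 Compound effects are measured against 17beta-estradiol stimulation in HEK293 cells with a UAS-controlled beta-lactamase reporter for ER-alpha. Exposure lasts 18 hr at 37C; LiveBLAzer B/G FRET substrate follows for 2 hr at room temperature.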

The nature of test [5]: qHTS assay to identify small molecule antagonists of the estrogen receptor alpha (ER-alpha) signaling pathway - cell viability counter screen (AID 743074; calls by dose curve;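 note: HEK293 cells carrying ER-alpha-UAS-bla reporter stimulated with 17beta-estradiol; nearly all actives have a fitted effect of over 45% in size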).
For test [6], the target named is Estrogen receptor (Homo sapiens) (UniProt P03372). In words: qHTS assay to identify small molecule agonists of the estrogen receptor alpha (ER-alpha) signaling pathway (AID 743075; calls by dose curve).
Test [7] has the same target. In words: qHTS assay to identify small molecule agonists of the estrogen receptor alpha (ER-alpha) signaling pathway using the BG1 cell line (AID 743079). Note: nearly all actives have a fitted effect of over 20% in size.
A short description of test [8]: qHTS assay to identify small molecule antagonists of the estrogen receptor alpha (ER-alpha) signaling pathway using the BG1 cell line (AID 743080; calls by dose curve; note: series mostly up to about 70 µM; nearly all actives have a fitted effect of over 25% in size). In short, it runs like this:
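Antagonist mode: compounds in DMSO were pinned onto BG1-Luc-4E2 cells alongside 17beta-estradiol agonist, incubated 21.5 h, and ERE-driven luciferase measured with ONE-Glo. Cytotoxicity was multiplexed using CellTiter-Fluor fluorescence.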

The nature of test [9]: qHTS assay to identify small molecule antagonists of the estrogen receptor alpha (ER-alpha) signaling pathway using the BG1 cell line - cell viability counter screen (AID 743081).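 Note: compound given together with 17beta-estradiol as the ER stimulus; series mostly up to about 70 µM; nearly all actives have a fitted effect of over 45% in size.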
A further test concerns the target Aromatase (Homo sapiens) (UniProt P11511). In words: qHTS assay to identify aromatase inhibitors (AID 743083). Note: series mostly up to about 70 µM; nearly all actives have a fitted effect of over 55% in size.

Estrogen receptor (Homo sapiens), sequence (P03372 whole entry, looked up): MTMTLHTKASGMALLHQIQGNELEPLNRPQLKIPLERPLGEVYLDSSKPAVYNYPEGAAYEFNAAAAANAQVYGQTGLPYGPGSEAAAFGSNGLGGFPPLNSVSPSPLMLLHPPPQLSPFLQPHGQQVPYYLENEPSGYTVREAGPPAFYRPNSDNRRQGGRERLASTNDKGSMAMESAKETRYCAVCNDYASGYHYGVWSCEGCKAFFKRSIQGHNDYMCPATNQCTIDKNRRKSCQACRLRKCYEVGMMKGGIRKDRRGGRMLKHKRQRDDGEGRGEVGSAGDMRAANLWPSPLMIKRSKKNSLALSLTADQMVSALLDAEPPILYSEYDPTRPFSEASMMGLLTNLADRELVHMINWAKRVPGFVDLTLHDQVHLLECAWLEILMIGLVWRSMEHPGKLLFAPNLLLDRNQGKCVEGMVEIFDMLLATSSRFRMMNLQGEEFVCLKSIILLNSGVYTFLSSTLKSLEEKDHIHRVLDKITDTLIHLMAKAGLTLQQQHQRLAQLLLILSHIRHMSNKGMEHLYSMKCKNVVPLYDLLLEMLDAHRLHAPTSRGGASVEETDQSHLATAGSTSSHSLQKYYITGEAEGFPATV
Aromatase (Homo sapiens), sequence (P11511 whole entry, looked up): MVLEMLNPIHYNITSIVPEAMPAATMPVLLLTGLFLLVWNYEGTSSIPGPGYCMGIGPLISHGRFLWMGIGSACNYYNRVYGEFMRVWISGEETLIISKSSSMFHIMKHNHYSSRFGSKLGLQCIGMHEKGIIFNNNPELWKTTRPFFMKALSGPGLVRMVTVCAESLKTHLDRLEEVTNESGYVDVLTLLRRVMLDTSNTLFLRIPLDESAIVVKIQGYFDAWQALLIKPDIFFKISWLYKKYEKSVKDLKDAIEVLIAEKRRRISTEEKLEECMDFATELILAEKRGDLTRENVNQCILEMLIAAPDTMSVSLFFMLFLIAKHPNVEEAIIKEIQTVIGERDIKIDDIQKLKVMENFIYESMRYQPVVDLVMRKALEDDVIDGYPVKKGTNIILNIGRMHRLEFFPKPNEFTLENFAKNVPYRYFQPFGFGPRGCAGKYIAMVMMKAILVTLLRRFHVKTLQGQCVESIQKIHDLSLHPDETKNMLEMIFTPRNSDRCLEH

Consider `CCCCCCCCN(C)C`, for which the Potency result in [1], in test [2], in test [3], in [4], in test [6] and in test [7] was “inactive” throughout. For the same molecule, the Potency result (in test [8]; in [9]; in the test with Aromatase (Homo sapiens)) was “inactive” in each case. Moreover, the outcome in test [5] was inactive.
For `NCCCOCCOCCOCCCN`, the Potency entry in test [1], in test [2], in test [3], in [4], in [6] and in test [7] was “inactive” throughout. In addition, the Potency result (in test [8]; in test [9]; with Aromatase (Homo sapiens)) was “inactive” each time. For the same molecule, the outcome in test [5] was inactive.
For the molecule `N#CCc1cccc(C(F)(F)F)c1`, the Potency result in test [1], in test [2], in [3], in test [4], in test [6] and in [7] was “inactive” each time. Besides, the Potency entry (in test [8]; in test [9]; with Aromatase (Homo sapiens)) was “inactive” each time. Besides, the molecule was classed as inactive in [5].
For the molecule `CCCCCCCCCO`, the Potency entry in test [1], in [2], in test [3], in [4], in [6] and in test [7] was “inactive” in each case. The Potency entry (in [8]; in test [9]; with Aromatase (Homo sapiens)) was “inactive” each time. Besides, the outcome in [5] was inactive.
With `N#CCCNCCC#N`, the Potency result in test [1], in test [2], in test [3], in test [4], in [6] and in [7] was “inactive” throughout. Moreover, the Potency entry in test [8] and in test [9] was “inactive” each time. The result in [5] was inactive.
Turning to `COC(=O)C(C)=O`, the Potency result in [1], in [2], in test [3], in [4], in test [6] and in test [7] was “inactive” each time. The Potency result (in test [8]; in [9]; with Aromatase (Homo sapiens)) was “inactive” throughout. Besides, in [5], the result was inactive.
Regarding `NCCCN(CCO)CCO`, the Potency entry in test [1], in [2], in test [3], in test [4], in test [6] and in test [7] was “inactive” each time. The Potency entry (in test [8]; in [9]; with Aromatase (Homo sapiens)) was “inactive” in each case. Also, the outcome in test [5] was inactive.
Take `CC(C)NCC(O)COc1ccc(CC(N)=O)cc1` (configuration not stated): the Potency entry in test [1], in test [2], in [3], in [4], in test [6] and in test [7] was “inactive” throughout. For the same molecule, the Potency result in test [8] and in test [9] was “inactive” each time. The outcome in test [5] was inactive.
In the case of `CN(C)CCCOc1nn(Cc2ccccc2)c2ccccc12`, the Potency is 8.04 µM (active) in test [1] and 9.02 µM (active) in [2]. In addition, the Potency result in test [3], in test [4], in test [6], in test [7], in test [8] and in test [9] was “inactive” in each case. Further, the Potency entry in the test with Aromatase (Homo sapiens) is “inactive”. Moreover, the molecule was called inactive in test [5].
As to `CCCCCCCCCCCCCCCBr`, the Potency result in test [1], in test [2], in [3], in [4], in test [6] and in [7] was “inactive” each time. Also, the Potency entry (in test [8]; in [9]; with Aromatase (Homo sapiens)) was “inactive” throughout. Also, the result in test [5] was inactive.
`OCC1CC2CC1C1CCC(CO)C21` (configuration not stated): the Potency result in [1], in test [2], in test [3], in [4], in [6] and in [7] was “inactive” each time. Moreover, the Potency result (in [8]; in test [9]; in the test with Aromatase (Homo sapiens)) was “inactive” throughout. For the same molecule, the outcome in test [5] was inactive.
Turning to `O=C(O)COC(=O)Cc1ccccc1Nc1c(Cl)cccc1Cl`, the Potency entry in test [1], in test [2], in test [3], in test [4], in test [6] and in test [7] was “inactive” throughout. Moreover, the Potency entry (in [8]; in test [9]; with Aromatase (Homo sapiens)) was “inactive” in each case. Also, the call in test [5] was inactive.
`C=CC[N+]1([C@H]2C[C@H]3[C@@H]4CC[C@H]5C[C@H](OC(C)=O)[C@@H](N6CCCCC6)C[C@]5(C)[C@H]4CC[C@]3(C)[C@H]2OC(=O)CC)CCCCC1`: the Potency entry in [1], in test [2], in [3], in [4], in test [6] and in test [7] was “inactive” throughout. In addition, the Potency result (in test [8]; in test [9]; with Aromatase (Homo sapiens)) was “inactive” throughout. For the same molecule, the call in test [5] was inactive.
For the molecule `O=C(C(=O)c1ccc(Br)cc1)c1ccc(Br)cc1`, the Potency result in [1], in test [2], in [3], in [4], in [6] and in test [7] was “inactive” in each case. Also, the Potency entry (in [8]; in test [9]; in the test with Aromatase (Homo sapiens)) was “inactive” in each case. Further, the call in test [5] was inactive.
As for `CCCCOC(O)CC` (configuration not stated), the Potency entry in test [1], in test [2], in test [3], in test [4], in test [6] and in [7] was “inactive” each time. Besides, the Potency entry (in test [8]; in [9]; with Aromatase (Homo sapiens)) was “inactive” each time. Further, the molecule was classed as inactive in test [5].
On to `CC(=O)N(O)CCCCCNC(=O)CCC(=O)N(O)CCCCCNC(=O)CCC(=O)N(O)CCCCCN`, for which the Potency result in [1], in test [2], in test [3], in test [4], in test [6] and in test [7] was “inactive” throughout. Also, the Potency result (in [8]; in test [9]; in the test with Aromatase (Homo sapiens)) was “inactive” each time. Also, the outcome in test [5] was inactive.
Regarding `ClC(Cl)(Cl)c1ccc(C(Cl)(Cl)Cl)cc1`, the Potency entry in [1], in [2], in [3], in test [4], in [6] and in [7] was “inactive” in each case. Further, the Potency entry in test [8] and in test [9] was “inactive” throughout. Moreover, the call in [5] was inactive.
As for `Cn1c(=O)c2c(ncn2CC(O)CO)n(C)c1=O` (configuration not stated), the Potency result in test [1], in test [2], in test [3], in [4], in test [6] and in [7] was “inactive” each time. Also, the Potency result (in [8]; in test [9]; with Aromatase (Homo sapiens)) was “inactive” each time. Moreover, the outcome in [5] was inactive.
Consider `CCOC(=O)CC(C)C`, for which the Potency entry in test [1], in test [2], in test [3], in test [4], in test [6] and in [7] was “inactive” in each case. For the same molecule, the Potency entry (in test [8]; in test [9]; with Aromatase (Homo sapiens)) was “inactive” throughout. For the same molecule, the result in test [5] was inactive.
Consider `O=C(O)C1CCC(C(=O)O)CC1` (configuration not stated), for which the Potency entry in test [1], in [2], in [3], in test [4], in test [6] and in [7] was “inactive” throughout. Moreover, the Potency entry (in [8]; in test [9]; with Aromatase (Homo sapiens)) was “inactive” throughout. Besides, in [5], the call was inactive.
For the molecule `COCCOCCOCCOCCOC`, the Potency result in test [1], in test [2], in test [3], in [4], in test [6] and in test [7] was “inactive” each time. The Potency result (in test [8]; in test [9]; in the test with Aromatase (Homo sapiens)) was “inactive” in each case. Moreover, the molecule was classed as inactive in test [5].
Regarding `CCOC(=S)SSC(=S)OCC`, the Potency result in test [1], in test [2], in test [3], in [4], in test [6] and in [7] was “inactive” throughout. The Potency entry (in test [8]; in [9]; in the test with Aromatase (Homo sapiens)) was “inactive” in each case. For the same molecule, the molecule was classed as inactive in test [5].
As for `CCOC(=O)CC(=O)c1cc(F)c(Cl)nc1Cl`, the Potency entry in [1], in [2], in [3], in test [4], in test [6] and in [7] was “inactive” each time. Further, the Potency result (in test [8]; in test [9]; in the test with Aromatase (Homo sapiens)) was “inactive” each time. Moreover, the call in test [5] was inactive.
